Test results published in PMC5540273 (PLoS ONE, 2017).

Assays:
Settings in all cases: concentration: 1 μM,replicates: in singlicate; n = 1
RIOK1 = tested on: RIOK1
RIOK2 = tested on: RIOK2
RIOK3 = tested on: RIOK3
RIPK1 = tested on: RIPK1
RIPK2 = tested on: RIPK2
RIPK4 = tested on: RIPK4
RIPK5 = tested on: RIPK5
ROCK1 = tested on: ROCK1
ROCK2 = tested on: ROCK2
ROS1 = tested on: ROS1
[1] = tested on: RPS6KA4(Kin.Dom.1-N-terminal)
[2] = tested on: RPS6KA4(Kin.Dom.2-C-terminal)
[3] = tested on: RPS6KA5(Kin.Dom.1-N-terminal)
[4] = tested on: RPS6KA5(Kin.Dom.2-C-terminal)
[5] = tested on: T1, RSK1(Kin.Dom.1-N-terminal)
T1 construct: gene RPS6KA1

[6] = tested on: T2, RSK1(Kin.Dom.2-C-terminal)
T2 construct: gene RPS6KA1

[7] = tested on: T3, RSK2(Kin.Dom.1-N-terminal)
T3 construct: gene RPS6KA3

[8] = tested on: T4, RSK2(Kin.Dom.2-C-terminal)
T4 construct: gene RPS6KA3

[9] = tested on: T5, RSK3(Kin.Dom.1-N-terminal)
T5 construct: gene RPS6KA2

[10] = tested on: T6, RSK3(Kin.Dom.2-C-terminal)
T6 construct: gene RPS6KA2
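Also: KINOMEscan kinase panel screen.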

Structure (SMILES) | %Inh (RIOK1) [%] | %Inh (RIOK2) [%] | %Inh (RIOK3) [%] | %Inh (RIPK1) [%] | %Inh (RIPK2) [%] | %Inh (RIPK4) [%] | %Inh (RIPK5) [%] | %Inh (ROCK1) [%] | %Inh (ROCK2) [%] | %Inh (ROS1) [%] | %Inh [1] [%] | %Inh [2] [%] | %Inh [3] [%] | %Inh [4] [%] | %Inh [5] [%] | %Inh [6] [%] | %Inh [7] [%] | %Inh [8] [%] | %Inh [9] [%] | %Inh [10] [%]
CC(C)c1nc(-c2cccc(NS(=O)(=O)c3ccccc3)c2)c(-c2ccnc(Nc3ccc4c(c3)CN(C)CC4)n2)s1 [GSK1649598] | 18 | 0 | 24 | 0 | 98.7 | 36 | 8 | 0 | 0 | 0 | 33 | 0 | 4 | 0 | 73 | 44 | 10 | 0 | 15 | 0
COc1cccc(OC)c1C(=O)Nc1cccc(-c2nn3ccccc3c2-c2ccnc(Nc3cccc(F)c3)n2)c1 [GSK361065] | 43 | 2 | 19 | 17 | 38 | 9 | 32 | 0 | 14 | 4 | 8 | 14 | 0 | 0 | 36 | 0 | 0 | 13 | 6 | 15
N#Cc1cccc(C(=O)NC2CCN(c3ccnc(Nc4ccc(F)cc4)n3)C2)c1 (stereo not shown) [GSK1379708] | 24 | 0 | 0 | 0 | 0 | 6 | 0 | 0 | 0 | 13 | 0 | 0 | 0 | 0 | 15 | 0 | 0 | 0 | 0 | 0
CN1CCN(CCNc2nc3cc(Oc4ccc(NC(=O)Nc5cc(C(F)(F)F)ccc5F)cc4)ccc3[nH]2)CC1.Cl.Cl [GW768504] | 0 | 0 | 8 | 2 | 1 | 0 | 3 | 48 | 0 | 16 | 5 | 0 | 0 | 1 | 7 | 28 | 0 | 0 | 0 | 8
OCCn1cc(-c2cnc3nnn(Cc4ccc5ncccc5c4)c3n2)cn1 | 0 | 0 | 19 | 0 | 0 | 0 | 0 | 0 | 0 | 0 | 1 | 0 | 0 | 2 | 9 | 0 | 0 | 0 | 0 | 0
